Here are results for six molecules from PubChem BioAssay (Tox21).

The nature of test [1]: qHTS assay for small molecule agonists of the p53 signaling pathway (AID 651631; calls by dose curve; note: nearly all actives have a fitted effect of over 15% in size). The method in brief: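 Stably transfected HCT-116 cells (beta-lactamase behind p53 response elements) get compounds after a 5 h settling period; 16 h later at 37 °C, FRET substrate is loaded and fluorescence read after 2 h.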
For orientation: In qHTS, concentration-response curves come from the screen itself.

Test [2] can be described thus: qHTS assay for small molecules that induce genotoxicity in human embryonic kidney cells expressing luciferase-tagged ATAD5 (AID 651632). Note: nearly all actives have a fitted effect of over 15% in size. The method in brief:
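Increased luciferase signal from ATAD5-tagged reporter cells indicates DNA-damage-driven ATAD5 induction. HEK293T cells are treated for 16 hr at 37C before detection with Amplite.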

A short description of test [3]: qHTS assay for small molecule agonists of the p53 signaling pathway - cell viability (AID 651633; calls by dose curve;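 note: p53RE-bla HCT reporter cells with a stable beta-lactamase p53 reporter; nearly all actives have a fitted effect of over 30% in size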). The method, boiled down:
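p53RE-bla cells were treated with compound for 16 hours at 37 C. Cytotoxicity was then measured as CellTiter-Glo luminescence after 30 min at room temperature.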

Test [4] can be described thus: qHTS assay for small molecules that induce genotoxicity in human embryonic kidney cells expressing luciferase-tagged ATAD5 - cell viability (AID 651634; calls by dose curve; note: nearly all actives have a fitted effect of over 25% in size). The method in brief:
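Cytotoxicity counterscreen in HEK293T cells bearing an ATAD5-luciferase reporter: live-cell protease activity measured by CellTiter-Fluor fluorescence after 15.5 hr compound exposure.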

Test [5] can be described thus: qHTS assay for small molecule disruptors of the mitochondrial membrane potential - cell viability (AID 720634; calls by dose curve;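 note: human HepG2 liver cancer cells; nearly all actives have a fitted effect of over 20% in size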). The method, boiled down: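 After overnight attachment at 37 C, HepG2 cells received compound or DMSO vehicle for 1 hr. Viability is then taken from ATP-driven luminescence following a 30 min room-temperature CellTiter-Glo step.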
Test [6] in a line: qHTS assay for small molecule disruptors of the mitochondrial membrane potential (AID 720635). Note: potency is the fitted concentration of half-maximal effect. The method in brief:
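HepG2 cells exposed to compound 1 hr at 37C, then Mito-MPS dye 30 min. Ratio read of aggregate (540/590 nm) versus monomer (490/535 nm) fluorescence.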

The nature of test [7]: qHTS assay to test for compound auto fluorescence at 590 nm (red) in HepG2 cells (AID 720674). The method in brief:
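Seeding: 2,000 HepG2 cells/well, MEM/10% FBS, overnight 37 C. Dosing: compound vs DMSO. Incubation: 1 hr, 37 C, 5% CO2. Read: fluorescence 540 ex/590 em, Rose Bengal sodium as red reference.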

Test [8] is described as follows: qHTS assay to test for compound auto fluorescence at 460 nm (blue) in HEK293 cells (AID 720678). The method in brief:
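Blue-channel (Ex/Em 405/460 nm) intensity measured in HEK293 cultures after overnight compound exposure at 37C; signal expressed relative to triamterene. Cells plated 2,000 per well in 10% dialyzed FBS medium and allowed 4-5 hr to attach.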

Test [9] in a line: qHTS assay to test for compound auto fluorescence at 590 nm (red) in HEK293 cells (AID 720679). The method in brief:
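Red-channel autofluorescence (Ex/Em 540/590 nm; Rose Bengal sodium reference) was measured after overnight 37C, 5% CO2 exposure of attached HEK293 cells, 2,000 per well in medium with 10% dialyzed FBS.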

Test [10] can be described thus: qHTS assay to test for compound auto fluorescence at 535 nm (green) in HEK293 cells (AID 720680).
Test [11] can be described thus: qHTS assay to test for compound auto fluorescence at 460 nm (blue) in HEK293 cell free culture (AID 720681). The method in brief:
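Compounds were added to cell-free DMEM with 10% FBS and fluorescence read directly. The blue channel used 405 nm excitation and 460 nm emission, with triamterene as the reference fluorophore.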

Test [12] is described as follows: qHTS assay to test for compound auto fluorescence at 535 nm (green) in HEK293 cell free culture (AID 720682). The method, boiled down: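 Using fluorescein as calibrant, autofluorescence was quantified at 485/535 nm in cell-free DMEM containing 10% FBS after pintool addition of compound or vehicle.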
Test [13] can be described thus: qHTS assay to test for compound auto fluorescence at 590 nm (red) in HEK293 cell free culture (AID 720683). The method in brief: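 Cell-free wells of DMEM with 10% FBS received compound, and intrinsic fluorescence was read at excitation/emission 540/590 nm. Values expressed as equivalence to Rose Bengal sodium.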
The nature of test [14]: qHTS assay to test for compound auto fluorescence at 590 nm (red) in HepG2 cell free culture (AID 720684). The method, boiled down: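 Compounds are added to culture medium (MEM, 10% FBS) lacking cells, then fluorescence is read at excitation 540 nm, emission 590 nm, with Rose Bengal sodium as the equivalency standard.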
Test [15] is described as follows: qHTS assay to test for compound auto fluorescence at 460 nm (blue) in HepG2 cell free culture (AID 720685). The method, boiled down: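 Compound (23 nL) or DMSO pinned into cell-free MEM with 10% FBS; blue fluorescence read at 405/460 nm excitation/emission, expressed as auto-fluorescence equivalency to triamterene.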
Test [16] can be described thus: qHTS assay to test for compound auto fluorescence at 535 nm (green) in HepG2 cell free culture (AID 720686).
A short description of test [17]: qHTS assay to test for compound auto fluorescence at 460 nm (blue) in HepG2 cells (AID 720687). The method in brief:
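HepG2 cells in MEM with 10% FBS, attached overnight at 37 C, were exposed to compound or DMSO for 1 hr at 37 C, 5% CO2. Blue fluorescence was read at 405/460 nm, with triamterene as reference fluorophore.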

Test [18] deals with Glucocorticoid receptor (Homo sapiens) (UniProt P04150). In words: qHTS assay to identify small molecule agonists of the glucocorticoid receptor (GR) signaling pathway (AID 720691; active = well fitted activation curve with a large enough effect in the signal ratio in the repeat runs, not every such curve was filed as active; the % refers to the signal ratio). Particulars: GR-bla HeLa, beta-lactamase reporter ratio, 18 h; activation: at 62.4 µM (top of the series). The method in brief: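 Agonist mode in a HeLa line carrying a GRE-controlled beta-lactamase reporter. Compounds act for 18 h at 37 C before a 2 h room-temperature FRET substrate step and fluorescence reading.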
Glucocorticoid receptor (Homo sapiens), sequence (P04150 whole entry, looked up): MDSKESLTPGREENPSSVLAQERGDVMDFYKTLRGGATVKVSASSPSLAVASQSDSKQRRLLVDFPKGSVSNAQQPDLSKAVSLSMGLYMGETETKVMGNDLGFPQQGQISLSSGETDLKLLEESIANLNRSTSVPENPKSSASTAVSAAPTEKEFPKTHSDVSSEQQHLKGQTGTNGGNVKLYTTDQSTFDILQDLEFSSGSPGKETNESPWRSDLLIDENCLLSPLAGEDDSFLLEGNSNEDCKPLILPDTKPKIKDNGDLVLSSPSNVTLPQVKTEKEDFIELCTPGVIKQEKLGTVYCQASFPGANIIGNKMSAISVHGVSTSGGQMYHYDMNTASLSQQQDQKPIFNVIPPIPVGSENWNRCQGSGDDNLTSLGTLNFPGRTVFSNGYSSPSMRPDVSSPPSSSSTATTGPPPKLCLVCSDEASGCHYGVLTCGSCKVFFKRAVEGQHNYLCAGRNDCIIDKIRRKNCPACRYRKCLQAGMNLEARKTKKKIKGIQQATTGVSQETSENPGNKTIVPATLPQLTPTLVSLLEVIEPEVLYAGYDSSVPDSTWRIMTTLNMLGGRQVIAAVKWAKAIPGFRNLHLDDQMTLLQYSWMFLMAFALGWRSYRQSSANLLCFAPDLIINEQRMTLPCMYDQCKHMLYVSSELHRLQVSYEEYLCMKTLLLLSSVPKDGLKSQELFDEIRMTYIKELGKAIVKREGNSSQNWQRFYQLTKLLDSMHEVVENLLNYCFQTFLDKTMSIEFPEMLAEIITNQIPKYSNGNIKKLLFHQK

Test [19] shares this target. In words: qHTS assay to identify small molecule antagonists of the glucocorticoid receptor (GR) signaling pathway (AID 720692; active = well fitted inhibition curve with a large enough effect in the signal ratio in the repeat runs, not every such curve was filed as active; the % refers to the signal ratio). The method in brief: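 Cells plated, rested 4 h at 37 C/5% CO2; compounds in DMSO pin-transferred; dexamethasone added to 5 nM final; 18 h at 37 C; B/G FRET substrate added, 2 h room temperature; fluorescence measured.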
Test [20] in a line: qHTS assay to test for compound auto fluorescence at 535 nm (green) in HepG2 cells (AID 720675).

“And” between values parts separate entries of the source, which are not always exact repeats. Equal values may be shown once. Inconclusive results are not listed. Where a structure was tested more than once in an assay, its records may differ in their call. The source made the active and inactive calls. Unless noted, calls come from the whole dose curve; as a rule, active = well fitted curve in the direction sought with a large enough effect in the repeat runs; inconclusive = weak or mixed curves; inactive = no such curve, though single readings can be large; an effect the other way counts as inactive or inconclusive.

Turning to `Cc1onc(-c2c(F)cccc2Cl)c1C(=O)N[C@@H]1C(=O)N2[C@@H]1SC(C)(C)[C@@H]2C(=O)O`, the Potency entry in test [1], in test [2], in test [3], in test [4], in [5] and in test [6] was “inactive” throughout. For the same molecule, the Potency entry in [8], in [11], in [15], in test [16], in test [17] and in [18] was “inactive” each time. In test [19], the Potency result is “inactive”. Besides, the molecule was classed as inactive in test [7], in test [9], in test [10], in [12], in test [13] and in test [14].

As to `CC(=O)OCC(=O)[C@@]1(O)CC[C@H]2[C@@H]3CCC4=CC(=O)CC[C@]4(C)C3=CC[C@@]21C`, the Potency entry in test [1], in test [2], in test [3], in [4], in test [5] and in [6] was “inactive” in each case. The Potency entry in [8], in test [11], in [15], in [16], in [17] and in test [18] was “inactive” in each case. For the same molecule, the call in test [7], in [9], in [10], in [12], in test [13] and in [14] was inactive.

On to `CC(C)c1ncc([N+](=O)[O-])n1C`, for which the Potency entry in [1], in [2], in test [3], in test [4], in [5] and in [6] was “inactive” in each case. Also, the Potency result in test [20], in test [8], in test [11], in [15], in [16] and in test [17] was “inactive” in each case. Moreover, the Potency result in test [18] and in test [19] was “inactive” each time. Besides, the molecule was classed as inactive in test [7], in test [9], in test [10], in test [13] and in test [14].

Regarding `CC(C)=CCC/C(C)=C/CC/C(C)=C/CC/C(C)=C/CC1=C(C)C(=O)c2ccccc2C1=O`, the Potency entry in [1], in test [2], in test [3], in test [4], in [5] and in [8] was “inactive” throughout. Also, the Potency result in test [11], in test [15], in [16] and in [17] was “inactive” each time. Moreover, the Potency entry in [6] is “inactive and 13.3 µM (active)”. Also, the molecule was classed as inactive in test [7], in test [9], in test [10], in test [12], in [13] and in test [14].

Turning to `CCN(CC)C(=O)c1cccnc1`, the Potency result in test [1], in [2], in [3], in [4], in test [5] and in test [6] was “inactive” each time. For the same molecule, the Potency result in test [8], in test [11], in test [15], in test [16], in test [17] and in [18] was “inactive” throughout. Besides, the Potency entry in [19] is “inactive”. The molecule was classed as inactive in test [7], in test [9], in test [10], in test [12], in [13] and in test [14].

For `COc1ccc([C@@H]2CC(=O)c3c(O)cc(O[C@@H]4O[C@H](CO[C@@H]5O[C@@H](C)[C@H](O)[C@@H](O)[C@H]5O)[C@@H](O)[C@H](O)[C@H]4O)cc3O2)cc1O`, the Potency result in test [1], in test [2], in test [3], in [4], in test [5] and in test [6] was “inactive” throughout. Moreover, the Potency entry in test [20], in test [8], in test [11], in [15], in [16] and in test [17] was “inactive” each time. Moreover, the Potency result in test [18] and in test [19] was “inactive” throughout. Also, the molecule was called inactive in test [7], in test [9], in test [10], in test [13] and in test [14].
